Z-score, remaining NAD and luciferase signal data for 27 molecules are collected here from PubChem BioAssay.

Values joined by “and” are separate entries in the source; they are usually repeats but may differ in a detail not shown here. Identical values can stand only once. Active and inactive are the calls of the source.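 The calls were made as follows, unless noted: active = z-score of at least 1.8 in each of two replicates, scored against plate mean and spread of sample wells; inactive = the rest.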

Test system in the first assay: not listed separately
Nature of the assay: MELAS cybrid and Rieske KO viability enhancers – cell-based, MELAS cybrids, Rieske KO mouse fibroblasts, CellTiter-Glo, primary screen (AID 1508586).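 Also: z relative to plate mean and SD of compound and empty wells.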 The note with it: Rieske KO mouse fibroblast survival, low glucose, CellTiter-Glo 72 h. (In general: ATP-based viability assays read luminescence as a measure of living cells.)
`Cc1c(-c2cnccn2)ssc1=S`: the z-score is -0.106. On the same count and under the same terms, to `CC(C)(CO)[C@@H](O)C(=O)NCCC(=O)O` belongs 0.568 and -1.28; to `OC(c1cc(C(F)(F)F)nc2c(C(F)(F)F)cccc12)C1CCCCN1` (stereo not drawn), -3.08. Still for that read-out and setting: to `CN1C(C(=O)Nc2ccccn2)=C(O)c2sc(Cl)cc2S1(=O)=O` belongs 0.681; to `CN[C@@H]1[C@H](O[C@H]2[C@H](O[C@@H]3[C@@H](O)[C@H](O)[C@@H](N=C(N)N)[C@H](O)[C@H]3N=C(N)N)O[C@@H](C)[C@]2(O)C=O)O[C@@H](CO)[C@H](O)[C@H]1O`, -0.384 and -1.54; to `Cc1coc2c1C(=O)C(=O)c1c-2ccc2c1CCCC2(C)C`, 0.381 and 0.81. The same measure, in the same setting: the same measure for `CC[C@]1(O)CC2CN(CCc3c([nH]c4ccccc34)[C@@](C(=O)OC)(c3cc4c(cc3OC)N(C)[C@H]3[C@@](O)(C(=O)OC)[C@H](OC(C)=O)[C@]5(CC)C=CCN6CC[C@]43[C@@H]65)C2)C1` (stereo partly drawn): 1.21. On to `N#CC(c1ccc(Cl)cc1)c1c(Cl)cc(-n2ncc(=O)[nH]c2=O)cc1Cl` (stereo not drawn), for which the z-score was 0.144 and -0.703 and -0.429.

With `CC(C)NC[C@H](O)COc1cccc2ccccc12`, the z-score was -0.593. Still for that read-out and setting: to `COc1ccc(C2Sc3ccccc3N(CCN(C)C)C(=O)C2OC(C)=O)cc1` (stereo not drawn) belongs -0.2.

The target in another assay is NAD(+) hydrolase SARM1 (Homo sapiens) (UniProt Q6SZW1). As to the kind of experiment: blocking NAD cleavage by SARM1 SAM-TIR – cell lysate, NAD-Glo luminescence (AID 1508614;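 active = compound whose remaining NAD level is above about 45 nM, limit read from the data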;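 also: higher remaining NAD means stronger inhibition of SARM1 NADase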). The conditions noted are these: SAM-TIR HEK293T lysate NADase, at 1 µM, stronger effect = higher value.
Chain of NAD(+) hydrolase SARM1 (Homo sapiens) (Q6SZW1 whole entry, looked up): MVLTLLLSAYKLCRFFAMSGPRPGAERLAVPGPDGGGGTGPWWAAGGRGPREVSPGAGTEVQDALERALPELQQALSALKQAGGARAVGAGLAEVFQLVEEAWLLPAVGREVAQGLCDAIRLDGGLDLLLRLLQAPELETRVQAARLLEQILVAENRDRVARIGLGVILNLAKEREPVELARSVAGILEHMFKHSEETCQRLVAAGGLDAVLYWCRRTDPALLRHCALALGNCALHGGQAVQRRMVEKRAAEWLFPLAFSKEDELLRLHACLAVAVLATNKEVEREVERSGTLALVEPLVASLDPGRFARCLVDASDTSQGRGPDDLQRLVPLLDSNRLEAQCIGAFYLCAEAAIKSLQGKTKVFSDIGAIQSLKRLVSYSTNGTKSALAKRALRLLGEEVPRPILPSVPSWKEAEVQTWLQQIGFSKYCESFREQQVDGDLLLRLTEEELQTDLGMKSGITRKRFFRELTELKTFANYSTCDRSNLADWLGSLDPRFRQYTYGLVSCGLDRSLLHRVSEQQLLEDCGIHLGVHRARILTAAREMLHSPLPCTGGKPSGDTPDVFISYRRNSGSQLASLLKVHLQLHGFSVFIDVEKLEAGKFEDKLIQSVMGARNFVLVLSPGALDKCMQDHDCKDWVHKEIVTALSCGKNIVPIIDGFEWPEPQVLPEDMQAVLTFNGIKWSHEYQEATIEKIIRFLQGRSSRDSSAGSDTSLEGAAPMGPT
Regarding `Cc1c(-c2cnccn2)ssc1=S`, the remaining NAD is 10 nM (inactive).

On to `N[C@@H](CC(=O)N1CCn2c(nnc2C(F)(F)F)C1)Cc1cc(F)c(F)cc1F`, for which the remaining NAD is 10 nM (inactive). On the same count and under the same terms, to `OC[C@@H](O)[C@@H](O)[C@H](O)[C@@H](O)CO` belongs 10 nM (inactive). The same measure, in the same setting: to `N#C[C@@H]1C[C@@H]2C[C@@H]2N1C(=O)[C@@H](N)C12CC3CC(CC(O)(C3)C1)C2` belongs 10 nM (inactive); to `CC(C)(CO)[C@@H](O)C(=O)NCCC(=O)O`, 10 nM (inactive); to `CN1C(C(=O)Nc2ccccn2)=C(O)c2sc(Cl)cc2S1(=O)=O`, 10 nM (inactive). `COC(=O)/C=C/C(=O)OC`: the remaining NAD is 10 nM (inactive). The same measure, in the same setting: to `Nc1nc(F)nc2c1ncn2[C@@H]1O[C@H](COP(=O)(O)O)[C@@H](O)[C@@H]1O` belongs 10 nM (inactive). `C=CC[C@@H]1/C=C(\C)C[C@H](C)C[C@H](OC)[C@H]2O[C@@](O)(C(=O)C(=O)N3CCCC[C@H]3C(=O)O[C@H](/C(C)=C/[C@@H]3CC[C@@H](O)[C@H](OC)C3)[C@H](C)[C@@H](O)CC1=O)[C@H](C)C[C@@H]2OC`: the remaining NAD was 10 nM (inactive). Consider `N#CC(c1ccc(Cl)cc1)c1c(Cl)cc(-n2ncc(=O)[nH]c2=O)cc1Cl` (stereo not drawn), for which the remaining NAD is 10 nM (inactive). Still for that read-out and setting: the same measure for `Clc1ccc(CCC(Cn2ccnc2)Sc2c(Cl)cccc2Cl)cc1` (stereo not drawn): 10 nM (inactive); for `COc1ccc2nc3cc(Cl)ccc3c(Nc3cc(CN4CCCC4)c(O)c(CN4CCCC4)c3)c2n1`: 10 nM (inactive).

For the next assay, the target named is Mitogen-activated protein kinase 7 (Homo sapiens) (UniProt Q13164). As to the kind of experiment: Gal4-ERK5 driven luciferase induction – cell-based, HTS, primary screen (AID 1508626;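 active = luciferase signal above three times the same-plate solvent-only control wells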;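 also: luciferase driven by Gal4-ERK5 fusion binding five Gal4 sites before minimal TATA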). The conditions noted are these: HeLa Gal4-ERK5 transactivation, 18 h, at 5 µM, stronger effect = higher value.
Chain of Mitogen-activated protein kinase 7 (Homo sapiens) (Q13164 whole entry, looked up, the tested form may be a part): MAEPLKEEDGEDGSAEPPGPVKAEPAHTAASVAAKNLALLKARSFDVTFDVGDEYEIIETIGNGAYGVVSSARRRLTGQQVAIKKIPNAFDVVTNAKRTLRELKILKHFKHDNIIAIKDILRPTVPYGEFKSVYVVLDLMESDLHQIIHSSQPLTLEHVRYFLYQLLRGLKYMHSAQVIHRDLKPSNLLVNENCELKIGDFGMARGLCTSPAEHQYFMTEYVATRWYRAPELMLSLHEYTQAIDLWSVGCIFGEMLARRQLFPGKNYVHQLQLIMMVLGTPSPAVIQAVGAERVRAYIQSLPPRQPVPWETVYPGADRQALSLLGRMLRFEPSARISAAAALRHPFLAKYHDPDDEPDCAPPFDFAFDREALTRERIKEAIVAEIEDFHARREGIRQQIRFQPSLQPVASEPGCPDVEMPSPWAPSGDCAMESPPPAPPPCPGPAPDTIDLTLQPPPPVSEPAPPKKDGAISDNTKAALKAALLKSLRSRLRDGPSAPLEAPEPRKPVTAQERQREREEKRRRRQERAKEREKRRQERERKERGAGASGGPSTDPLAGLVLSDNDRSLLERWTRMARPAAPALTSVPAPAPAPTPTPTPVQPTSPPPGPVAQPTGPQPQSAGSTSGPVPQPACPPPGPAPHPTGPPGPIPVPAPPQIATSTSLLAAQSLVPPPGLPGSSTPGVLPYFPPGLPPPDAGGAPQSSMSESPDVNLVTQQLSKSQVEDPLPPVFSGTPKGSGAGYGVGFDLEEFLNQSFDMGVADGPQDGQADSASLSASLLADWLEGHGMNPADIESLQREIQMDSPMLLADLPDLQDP
For the molecule `N[C@@H](CC(=O)N1CCn2c(nnc2C(F)(F)F)C1)Cc1cc(F)c(F)cc1F`, the luciferase signal was 92 AU (inactive). As to `CC(C)(CO)[C@@H](O)C(=O)NCCC(=O)O`, the luciferase signal was 68 AU (inactive). As to `CN(C)CC[C@H](c1ccc(Cl)cc1)c1ccccn1`, the luciferase signal is 80 AU (inactive).

In the case of `C[C@H]1COC2=C1C(=O)C(=O)c1c2ccc2c1CCCC2(C)C`, the luciferase signal was 80 AU (inactive). The same measure, in the same setting: to `COC1=C(OC)C(=O)C(C/C=C(\C)CC/C=C(\C)CC/C=C(\C)CC/C=C(/C)CC/C=C(\C)CC/C=C(\C)CC/C=C(\C)CC/C=C(\C)CC/C=C(\C)CCC=C(C)C)=C(C)C1=O` belongs 80 AU (inactive); to `CC(C)=CCC/C(C)=C/CC/C(C)=C/CC/C(C)=C/CC/C(C)=C/CC/C(C)=C/CC/C(C)=C/CC/C(C)=C/CC/C(C)=C/CO`, 20 AU (inactive); to `Cc1coc2c1C(=O)C(=O)c1c-2ccc2c1CCCC2(C)C`, 32 AU (inactive). Regarding `Nc1nc(F)nc2c1ncn2[C@@H]1O[C@H](COP(=O)(O)O)[C@@H](O)[C@@H]1O`, the luciferase signal is 52 AU (inactive). `CC[C@@]1(O)C(=O)OCc2c1cc1n(c2=O)Cc2cc3cc(O)ccc3nc2-1`: the luciferase signal was 44 AU (inactive). As for `C=CC[C@@H]1/C=C(\C)C[C@H](C)C[C@H](OC)[C@H]2O[C@@](O)(C(=O)C(=O)N3CCCC[C@H]3C(=O)O[C@H](/C(C)=C/[C@@H]3CC[C@@H](O)[C@H](OC)C3)[C@H](C)[C@@H](O)CC1=O)[C@H](C)C[C@@H]2OC`, the luciferase signal is 68 AU (inactive).

Test system in another assay: not listed separately
Nature of the assay: galactose survival enhancers in mitochondrial complex I cybrids – cell-based, galactose medium, ATP luminescence, primary screen (AID 1645843).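 Also: positive z means more ATP and so rescue of galactose-driven cybrid death.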 The note with it: complex I mutant cybrid cells, 72 h, stronger effect = higher value.
On to `Cc1c(-c2cnccn2)ssc1=S`, for which the z-score is -0.085 (inactive). With `CC1CC2C3CCC4=CC(=O)C=C[C@]4(C)[C@@]3(F)[C@@H](O)C[C@]2(C)[C@@]1(O)C(=O)CO` (stereo partly drawn), the z-score was 1.44 (inactive).

Turning to `CC(C)(CO)[C@@H](O)C(=O)NCCC(=O)O`, the z-score was -0.065 (inactive). For the molecule `Nc1nc(N)c2nc(CNc3ccc(C(=O)NC(CCC(=O)O)C(=O)O)cc3)cnc2n1` (stereo not drawn), the z-score was 0.075 (inactive). As for `CN[C@@H]1[C@H](O[C@H]2[C@H](O[C@@H]3[C@@H](O)[C@H](O)[C@@H](N=C(N)N)[C@H](O)[C@H]3N=C(N)N)O[C@@H](C)[C@]2(O)C=O)O[C@@H](CO)[C@H](O)[C@H]1O`, the z-score is -0.095 (inactive). As for `CCCCS(=N)(=O)CCC(N)C(=O)O` (stereo not drawn), the z-score was -0.42 (inactive).

Take `Cc1coc2c1C(=O)C(=O)c1c-2ccc2c1CCCC2(C)C`: the z-score is -1.64 (inactive). With `CC[C@]1(O)CC2CN(CCc3c([nH]c4ccccc34)[C@@](C(=O)OC)(c3cc4c(cc3OC)N(C)[C@H]3[C@@](O)(C(=O)OC)[C@H](OC(C)=O)[C@]5(CC)C=CCN6CC[C@]43[C@@H]65)C2)C1` (stereo partly drawn), the z-score is -1.85 (inactive). Regarding `CC1=C(C(=O)O)N2C(=O)[C@@H](NC(=O)C(N)c3ccccc3)[C@H]2SC1` (stereo partly drawn), the z-score was 0.41 (inactive). Same read-out and setting: the same measure for `N#CC(c1ccc(Cl)cc1)c1c(Cl)cc(-n2ncc(=O)[nH]c2=O)cc1Cl` (stereo not drawn): -0.445 (inactive); for `CC(C)NC[C@H](O)COc1cccc2ccccc12`: -0.055 (inactive) and 0.085 (inactive) and -0.035 (inactive).
